# According to PubChem BioAssay (NCATS):
# Records with an inconclusive call do not appear. Calls of active or inactive are those of the source. Calls come from the whole dose curve; as a rule, active = well fitted inhibition curve with a large enough effect; inconclusive = small, poorly fitted or top-dose-only effect; inactive = flat fitted curve, though single readings scatter.
# Tested on: Zika virus NS2B-NS3 protease
# Assay: Primary screen GU AMC qHTS for Zika virus inhibitors (AID 1347154); note: nearly all actives have a fitted effect of over 70% in size;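 for activity change, negative = inhibition: 0% = no-inhibitor control and -100% = no-enzyme control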
# Conditions: Zika NS2B-NS3 unlinked protease, AMC fluorogenic substrate; series mostly up to 54.1 µM; activity change, negative = inhibition: at the top concentration
# In short: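 Unlinked Zika NS2B hydrophilic domain/NS3 protease domain noncovalent complex (25 nM final) in 10 mM Tris-HCl pH 8.0, 0.01% Tween 20, with AMC peptide substrate. Fluorescence (ex 340, em 450 nm) change over 15 min, room temperature; percent inhibition fitted to 4-parameter Hill equation.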
# Potency is the fitted concentration of half-maximal effect.
SMILES,"activity change, negative = inhibition",Potency
CNC1[C@H](O)C(O[C@@H]2C(O)C(O[C@H]3O[C@H]([C@@H](C)NC)CC[C@H]3N)[C@@H](N)C[C@H]2N)OC[C@]1(C)O (some centres not stated),-4.25% (inactive),
CO[C@H]1O[C@@H]2O[C@@]3(C)CC[C@@H]4[C@@H](C)CC[C@@H]([C@H]1C)[C@@]24OO3,6.37% (inactive),
OC[C@H]1O[C@@H](O[C@H]2[C@@H](O)[C@@](O)(CO)O[C@@H]2CO)[C@H](O)[C@@H](O)[C@@H]1O,-1.02% (inactive),
CCNC(=O)Nc1ccc(Oc2ncnc(N)c2C=NOC)cc1Cl,2.63% (inactive),
O=C(c1ccc(C=Cc2n[nH]c3ccccc23)cc1)N1CCNCC1,,7.64 µM (active)
C[C@H](CCC(=O)O)[C@H]1CC[C@H]2[C@H]3[C@@H](CC[C@]12C)[C@@]1(C)CC[C@@H](O)C[C@H]1C[C@@H]3O,-9.77% (inactive),
O=C1CN2Cc3c(ccc(Cl)c3Cl)N=C2N1,-0.611% (inactive),
CC(C)(F)C[C@H](N[C@@H](c1ccc(-c2ccc(S(C)(=O)=O)cc2)cc1)C(F)(F)F)C(=O)NC1(C#N)CC1,-0.85% (inactive),
CC[C@H](C=C[C@@H](C)[C@H]1CC[C@H]2[C@@H]3CC=C4C[C@@H](O)CC[C@]4(C)[C@@H]3CC[C@]12C)C(C)C,-3.13% [at 25.8 µM] (inactive),
CNc1nc(-c2ccc3c(N)n[nH]c3c2)cc(N2C[C@@H](C(=O)NC3CCCCC3)CC[C@@H]2C)n1,-4.38% (inactive),
COc1ccc2cc1Oc1ccc(cc1)C[C@H]1c3cc(c(OC)cc3CCN1C)Oc1c(OC)c(OC)cc3c1[C@H](C2)N(C)CC3,,inactive
CCOc1ccccc1N=Nc1c(C)[nH]n(-c2nc(-c3ccccc3)cs2)c1=O,-0.557% (inactive),
C[C@H]1O[C@@H](n2cc(F)c(=O)[nH]c2=O)[C@H](O)[C@H]1O,-5.04% (inactive),
Oc1cc(O)cc(C=Cc2ccc(O)c(O)c2)c1,,13.6 µM (active)
O=C(O)c1ccc(O)c2ncc(N3CCOCC3)cc12,-18.1% (inactive),
O=C(Nc1cccc(Cl)c1)Nc1ncc(CCNc2ncnc3ccsc23)s1,-14.3% (inactive),
O=c1[nH]c(=O)n([C@H]2C[C@@H](O)[C@@H](CO)O2)cc1I,0.0631% (inactive),
O=C(O)CCC=CCC[C@@H]1[C@H](N2CCCCC2)[C@@H](O)C[C@@H]1OCc1ccc(-c2ccccc2)cc1,1.91% (inactive),
OC[C@H]1O[C@@H](OCCc2ccc(O)cc2)[C@H](O)[C@@H](O)[C@H]1O,1.2% (inactive),

SMILES,"activity change, negative = inhibition",Potency
C[C@]12C=CC(=O)C=C1CC[C@@H]1[C@@H]2[C@@H](O)C[C@@]2(C)[C@@H]1CC[C@]2(O)C(=O)CO,6.13% (inactive),
CC(C)(CO)[C@@H](O)C(=O)NCCC(=O)O,10.2% (inactive),
CN1CC(=O)NC1=NC(=O)Nc1cccc(Cl)c1,-4.35% (inactive),
O=C(Nc1ncc(SCCN2CCCC2)s1)[C@]1(c2ccc(S(=O)(=O)C3CC3)cc2)C[C@@H]1C1CCCCC1,-10.1% (inactive),
CCCCC(C)(C)[C@H](O)C=C[C@H]1[C@H](O)CC(=O)[C@H]1CC=CCCCC(=O)O,-3.53% (inactive),
CCNC(=O)[C@H]1O[C@@H](n2cnc3c(N)nc(NCCc4ccc(CCC(=O)O)cc4)nc32)[C@H](O)[C@H]1O,-0.653% (inactive),
CN(C)S(=O)(=O)c1ccc2c(c1)C(=Cc1cc3c([nH]1)CCCC3)C(=O)N2,13% (inactive),
O=C(O)c1nc(=O)[nH]c(=O)[nH]1,-6.43% [at 25.8 µM] (inactive),
COc1ccc2c(c1)CC[C@H]1[C@@H]2CC[C@]2(C)[C@@H](NCCCCCCN3C(=O)C=CC3=O)CC[C@H]12,-1.52% (inactive),
CCCCCOC(=O)Nc1nc(=O)n([C@@H]2O[C@H](C)[C@@H](O)C2O)cc1F (some centres not stated),-18.4% (inactive),
C[C@@H]1CC=CC=CC=CC=C[C@@H](O[C@@H]2O[C@H](C)[C@@H](O)[C@H](N)[C@H]2O)C[C@@H]2O[C@](O)(C[C@@H](O)C[C@@H]3O[C@@H]3C=CC(=O)O1)C[C@H](O)[C@@H]2C(=O)O,0.862% (inactive),
CCOC(=O)N1CCN([N+]([O-])=NOc2cc(ON=[N+]([O-])N3CCN(C(=O)OCC)CC3)c([N+](=O)[O-])cc2[N+](=O)[O-])CC1,-5.16% (inactive),
CCCCC(C=O)NC(=O)C(CC(C)C)NC(=O)OCc1ccccc1 (configuration not stated),10.2% (inactive),
Cc1nc(NC(=O)N2CCC[C@@H]2C(N)=O)sc1-c1csc(C(C)(C)C)n1,0.125% (inactive),
Cc1cc(NC(=O)Nc2ccc(N(C)C)cc2)c2cc(F)cc(F)c2n1,-1.41% (inactive),
CCC=CC[C@H]1C(=O)CC[C@@H]1CC(=O)OC,22.5% (inactive),
CC(=O)OCC(=O)[C@@]12OC(C)(C)O[C@H]1C[C@H]1[C@@H]3C[C@H](F)C4=CC(=O)C=C[C@]4(C)[C@@]3(F)[C@@H](O)C[C@@]12C,11.3% (inactive),
N=C1SC(=Cc2ccc(-c3ccc4c(c3)C(=O)NC4=O)o2)C(=O)N1c1ccc(Br)cc1,-15.3% (inactive),
